GPT2 inh = Primary qHTS assay for inhibitors of Glutamate pyruvate transaminase 2 (GPT2); Recombinant GPT2, coupled pyruvate oxidase/HRP Amplex Red fluorescence; 0.25% of 100,000 active; Potency, µM (series often up to 57.7 µM), actives largely listed as inhibitors; Alanine aminotransferase 2 (Homo sapiens), Q8TD30; also: nearly all actives have a fitted effect of over 60% in size
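Fluorescence read-out: pyruvate from GPT2 turnover coupled to pyruvate oxidase, HRP and Amplex Red (0.2mM ThPP, 0.2U/mL PO and HRP, 50uM Amplex final). Substrates 250uM a-KG, 2mM L-alanine; enzyme 10ng/uL; 30 min RT.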
hNpr1 antagonist = Natriuretic polypeptide receptor (hNpr1) antagonism - Primary qHTS; Atrial natriuretic peptide receptor 1 (Homo sapiens), P16066; 1.6% of 76,000 active; Potency, µM (series often up to 46.3 µM), hits mostly inhibitors; HEK293 hNpr1 GloSensor cGMP, ANP-stimulated luminescence; calls by dose curve; also: nearly all actives have a fitted effect of over 60% in size
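Compound pre-incubated 30 min at room temperature on GloSensor-loaded HEK293 cells stably carrying hNpr1 and the pGS-40F cGMP biosensor. Stimulation uses hNppA at 0.1 nM final; luminescence is taken at baseline and 20 min post-agonist.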
NIH3T3 tox = Cytotoxic Profiling in NIH 3T3 Cell Line of Diverse Libraries Using Quantitative High-Throughput Screening | Potency, µM (series often up to 96.7 µM), hits mostly inhibitors | NIH 3T3 viability, CellTiter-Glo ATP luminescence, 48-72 h | AID 1345082, 2018 | 4.3% of 94,000 active; also: nearly all actives have a fitted effect of over 55% in size
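Viability of NIH 3T3 cells after 48 or 72 hr compound treatment at 37 °C was assessed by CellTiter-Glo, with luminescence imaged following a 10 min room-temperature step.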
HEK293 tox = Cytotoxic Profiling in HEK 293 Cell Line of Diverse Libraries Using Quantitative High-Throughput Screening; Potency, µM (top dose mostly 115 µM), actives largely listed as inhibitors; AID 1345083, 2018; 6.6% of 94,000 active; HEK 293 viability, ATP luminescence (CellTiter-Glo), 48-72 h; also: nearly all actives have a fitted effect of over 60% in size
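Cells seeded first (HEK 293, 250 cells/well), then compound added by pintool. Incubation ran 48 or 72 hr at 37 degree Celsius. CellTiter-Glo was added and luminescence imaged after 10 min at room temperature.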
FLuc inh = Firefly luciferase inhibition profiling of diverse chemical library using quantitative high-throughput screening. Luciferin 4-monooxygenase (Photinus pyralis), P08659. purified P. pyralis luciferase, luminescence, biochemical. Potency, µM (highest dose often 115 µM), actives largely listed as inhibitors. 2.5% of 76,000 active. AID 1347043, 2019; also: nearly all actives have a fitted effect of over 65% in size
Target sequence (P08659 whole entry, looked up): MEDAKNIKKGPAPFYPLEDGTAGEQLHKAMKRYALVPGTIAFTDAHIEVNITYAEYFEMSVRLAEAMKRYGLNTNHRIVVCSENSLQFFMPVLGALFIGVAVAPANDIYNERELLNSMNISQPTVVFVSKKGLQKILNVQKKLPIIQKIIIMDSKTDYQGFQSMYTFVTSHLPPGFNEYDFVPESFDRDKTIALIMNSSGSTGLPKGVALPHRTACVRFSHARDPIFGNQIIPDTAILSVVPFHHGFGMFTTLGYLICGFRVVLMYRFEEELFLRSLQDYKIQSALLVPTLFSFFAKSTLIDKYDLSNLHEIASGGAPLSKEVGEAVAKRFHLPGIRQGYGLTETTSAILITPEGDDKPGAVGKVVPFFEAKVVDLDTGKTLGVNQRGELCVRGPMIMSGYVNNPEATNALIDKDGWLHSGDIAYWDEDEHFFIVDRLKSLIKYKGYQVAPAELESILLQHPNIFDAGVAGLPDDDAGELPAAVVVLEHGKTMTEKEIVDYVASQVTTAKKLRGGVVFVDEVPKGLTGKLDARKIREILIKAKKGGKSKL
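Luminescence read by CCD imager after adding enzyme (10nM final) to wells holding compound, titrated in qHTS. Substrates 10uM each D-luciferin and ATP; buffer 50mM Tris acetate pH 7.5, 10mM Mg acetate, Tween-20, BSA.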
A number is an active result; n = inactive; u = inconclusive; x = not tested or not shown. Compounds with a hit are over-represented: about 10% of the library has one in this group of screens. Unless noted, calls follow the shape of the dose curve; as a rule, active = well fitted curve in the direction sought with a large enough effect; inconclusive = small, poorly fitted or top-dose-only effect, or another doubt; inactive = no such curve, though single readings can be large; an effect the other way counts as inactive or inconclusive.

SMILES | GPT2 inh | hNpr1 antagonist | NIH3T3 tox | HEK293 tox | FLuc inh
COc1ccc(Nc2ccnc(N3CCN(C(=O)NC(C)C)CC3)n2)cc1 | n | x | u | u | x
CC(C)NC(=O)N1CCC(Oc2ccccc2-c2nc(-c3ccccc3)no2)C1 (centres undefined) | n | n | u | u | u
O=C(c1ccncc1)N1CCCN(CCn2nc3n(c2=O)CCCC3)CC1 | x | x | n | n | x
COc1ccc(N2C(=O)C3(CCCCC3)C2C(=O)NCCN2CCc3ccccc3C2)cc1 (centres undefined) | n | n | u | u | n
COc1ccc(Nc2ccnc(N3CCC(NC(=O)Nc4ccc(Cl)cc4)CC3)n2)cc1 | n | x | 32µM | 20µM | x
COc1ccc(C(=O)NCCNC(=O)c2cccc(-c3cc(F)ccc3OC)c2)cc1 | n | x | u | 40µM | x
COc1cccc(Nc2ccc3c(n2)C(C)(C(=O)NC2CCN(C)CC2)CN(C)C3)c1 (centres undefined) | n | n | u | n | n
CCOC(=O)[C@@H]1[C@@H](O)C(=O)N(Cc2ccccc2)C12CCN(C(=O)C1CC1)CC2 | x | x | u | n | x
Fc1ccc(-c2cc(CC3(NCc4ccco4)COC3)no2)cc1 | n | n | u | 89µM | n
O=C(N[C@H]1CO[C@H]2[C@@H]1OC[C@@H]2Nc1nccc(-c2ccc(-c3ccccc3)cc2)n1)c1ccccc1 | n | u | u | 10µM | n
CN(C(=O)c1ccc2c(c1)NC(C)(CNCc1ccccc1)CO2)c1ccccc1 (centres undefined) | n | n | u | u | n
COC1CCN(C(=O)c2ccnc(-c3nnc4ccc(N(C)c5ccccc5)nn34)c2)CC1 | n | n | 3.5µM | u | n
NCc1ccccc1-c1cccs1 | n | x | n | n | x
O=C(NCc1cccnc1)c1ccc(-c2ccc(N3CCSCC3)nc2)cc1 | u | 11.2µM | 4.47µM | 10µM | u
CCn1ncc(N2CCC(NC(=O)c3cccc(N(C)C)c3)CC2)cc1=O | n | n | n | n | u
O[C@H]1CN[C@H](c2nc(-c3ccc(OC(F)(F)F)cc3)no2)C1 | n | n | n | u | 32µM
CCN1C(=O)CCN(C(=O)c2cc(C)n(C)n2)CC12CCOCC2 | n | x | n | n | x
CN1CC(=O)N(C2CCCNCC2)Cc2c1ncnc2N1CCC(C#N)CC1 (centres undefined) | n | x | n | n | x
CC1=C[C@@H](CNCCN(C)C)[C@H](C(C)C)C[C@H]1Cc1nnc(-c2ccc(C)cc2)o1 | n | n | 35µM | 35µM | n
O=C(NC1CN(c2ccnc3ccnn23)C1)c1ccccc1 | n | x | n | u | x
COCCNC(=O)C1CCCN1Cc1cccc(-c2cccc(OC)c2)c1 (centres undefined) | n | x | u | u | x
O=C(NCc1cc(F)cc(F)c1)C1(c2ccc(Cl)cc2)CCOCC1 | n | x | u | u | x
COc1ccc(-c2ccnc(N[C@H]3CO[C@H]4[C@@H]3OC[C@H]4OC(=O)Nc3cccc(C(F)(F)F)c3)n2)cc1 | n | n | u | u | n
Cc1cc2nc(CO[C@H]3CN(Cc4ccc(C(=O)O)cc4)C[C@H]3F)[nH]c2cc1C | n | n | n | n | 22µM
O=C(c1ccccc1F)N1CCN(c2nccc(Nc3ccccc3F)n2)CC1 | n | x | u | 35.5µM | x
CCc1ccc(C(=O)N2CCC(c3cc(-c4cccc(OC)c4)n[nH]3)CC2)cc1 | n | u | u | 44.7µM | n
COC(=O)[C@@H]1Cc2c([nH]c3ccccc23)[C@H]2C[C@@H](NCCN3CCOCC3)C[C@@H](c3ccc(OC(F)(F)F)cc3)N21 | n | n | 22.4µM | 25.1µM | n
OCC1(CN2CCCC2)CCN(C/C=C/c2ccccc2)CC1 | n | n | u | 35µM | n
CCc1[nH]c2ccc(CNC(=O)Cc3cnc4c(C)cccn34)cc2c1C | n | 7.08µM | u | u | u

Screening results: PubChem BioAssay, National Center for Advancing Translational Sciences (NCATS)
